Measurements published in PubChem BioAssay AID602143 (Vanderbilt Specialized Chemistry Center, 2011).
Where “and” joins values, the source holds several entries; their conditions need not be identical. Equal entries are not always repeated. Where a structure was tested more than once in an assay, its records may differ in their call. Calls of active or inactive are those of the source. No stated cut-off is given here; in the data, active means remaining activity below about 50%; inactive means the rest.

These molecules were tested against Phospholipase D2 (Homo sapiens) (UniProt O14939) (assay: cellular phospholipase D2 activity inhibition – cell-based, HEK293, single concentration (AID 602143;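 further: tested at 200 nM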)). Settings: HEK293 cellular PLD2 activity, percent of control; stronger effect = lower value.
Sequence of Phospholipase D2 (Homo sapiens) (O14939 whole entry, looked up): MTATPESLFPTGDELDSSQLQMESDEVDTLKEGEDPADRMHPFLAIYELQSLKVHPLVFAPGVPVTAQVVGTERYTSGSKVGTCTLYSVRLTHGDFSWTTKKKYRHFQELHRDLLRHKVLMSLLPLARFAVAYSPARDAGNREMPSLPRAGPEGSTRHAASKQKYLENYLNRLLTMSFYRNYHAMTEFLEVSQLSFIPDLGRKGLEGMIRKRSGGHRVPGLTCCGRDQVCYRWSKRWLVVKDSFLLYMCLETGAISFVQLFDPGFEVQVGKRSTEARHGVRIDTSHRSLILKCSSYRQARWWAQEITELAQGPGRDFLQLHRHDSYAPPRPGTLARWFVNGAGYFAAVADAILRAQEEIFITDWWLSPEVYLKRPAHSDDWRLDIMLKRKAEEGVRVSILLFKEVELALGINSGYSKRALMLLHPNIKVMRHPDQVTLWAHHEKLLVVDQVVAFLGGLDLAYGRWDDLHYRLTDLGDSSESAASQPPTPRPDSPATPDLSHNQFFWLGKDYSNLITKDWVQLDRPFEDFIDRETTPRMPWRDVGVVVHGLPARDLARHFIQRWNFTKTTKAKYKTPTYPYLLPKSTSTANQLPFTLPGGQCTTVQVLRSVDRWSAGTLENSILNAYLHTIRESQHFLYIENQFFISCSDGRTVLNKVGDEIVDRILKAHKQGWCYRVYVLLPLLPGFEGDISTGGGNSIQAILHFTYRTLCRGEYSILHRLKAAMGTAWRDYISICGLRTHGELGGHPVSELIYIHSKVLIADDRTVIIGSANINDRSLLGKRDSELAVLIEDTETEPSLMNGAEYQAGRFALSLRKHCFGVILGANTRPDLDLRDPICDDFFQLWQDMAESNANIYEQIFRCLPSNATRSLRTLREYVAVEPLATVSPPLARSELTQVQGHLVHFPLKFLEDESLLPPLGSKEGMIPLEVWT
Sequence of Phospholipase D2 (Homo sapiens) (O14939 whole entry, looked up): as above

Compound	remaining activity
O=C(NCCN1CCC2(CC1)C(=O)NCN2c1ccc(F)cc1)c1ccc(F)cc1	46.9% (active)
O=C(NCCN1CCC2(CC1)C(=O)Oc1ccccc12)c1cnc2ccccc2c1	57.4% (inactive)
O=C(NCCN1CCC2(CC1)C(=O)NCN2c1cccc(F)c1)c1ccc(OC(F)(F)F)cc1	78% (inactive)
O=C(NCCN1CCC2(CC1)C(=O)NCN2c1ccccc1)c1ncc(F)cc1F	52.8% (inactive)
O=C(NCCN1CCC2(CC1)C(=O)NCN2c1cccc(F)c1)c1ccc(Cl)cc1Cl	92.4% (inactive)
O=C(NCCN1CCC2(CC1)C(=O)NCN2c1ccccc1)c1cnc2ccccc2n1	101% (inactive)
O=C(NCCN1CCC2(CC1)C(=O)NCN2c1ccc(F)c(F)c1)c1ccc2ccccc2c1	40.1% (active)
C[C@@H](CN1CCC2(CC1)C(=O)NCN2c1ccc(F)c(F)c1)NC(=O)c1cc2ccccc2[nH]1	0% (active)
O=C(NCCN1CCC2(CC1)C(=O)NCN2c1ccc(Cl)cc1)c1cnc2ccccc2c1	29.7% (active)
O=C(NCCN1CCC2(CC1)C(=O)NCN2c1ccccc1)c1cccc(F)n1	63.2% (inactive)
O=C(NCCN1CCC2(CC1)C(=O)NCN2c1ccccc1)c1cc(-c2ccccc2)no1	88.3% (inactive)
CN1CN(c2ccccc2)C2(CCN(CCNC(=O)c3ccc4ccccc4c3)CC2)C1=O	57.9% (inactive)
O=C(NCCN1CCC2(CC1)C(=O)NCN2c1ccccc1)c1ccc2cc(F)ccc2c1	68.8% (inactive)
O=C(NCCN1CCC2(CC1)C(=O)NCN2c1ccccc1)c1cnco1	80.4% (inactive)
O=C(CCCl)NCCN1CCC2(CC1)C(=O)NCN2c1cccc(F)c1	87.1% (inactive)
O=C(c1ccc2ccccc2c1)N1CCCC1CN1CCC(n2c(=O)[nH]c3ccccc32)CC1 (stereo unspecified)	49.9% (active) and 63.2% (inactive)
C[C@@H](CN1CCC2(CC1)C(=O)NCN2c1ccccc1)NC(=O)c1ccc(F)c(F)c1	54.7% (inactive)
O=C(Cc1cccs1)NCCN1CCC2(CC1)C(=O)NCN2c1cccc(F)c1	77.8% (inactive)

Compound	remaining activity
O=C(NCCN1CCC2(CC1)C(=O)NCN2c1ccc(Br)cc1)c1cc2cc(F)ccc2[nH]1	23.7% (active)
O=C(NCCN1CCC2(CC1)C(=O)NCN2c1ccccc1)c1cscn1	76.2% (inactive)
O=C(NCCN1CCC2(CC1)C(=O)NCN2c1ccc(F)cc1)c1ccc2cc(F)ccc2c1	61.1% (inactive)
O=C(NCCN1CCC2(CC1)C(=O)NCN2c1ccccc1)C1CCc2ccccc2C1 (stereo unspecified)	50.3% (inactive) and 75.3% (inactive)
C[C@@H](CN1CCC2(CC1)C(=O)NCN2c1ccc(F)c(F)c1)NC(=O)c1cc2cc(F)ccc2[nH]1	4.81% (active)
COc1ccc(CC(=O)NCCN2CCC3(CC2)C(=O)NCN3c2cccc(F)c2)cc1OC	102% (inactive) and 91.9% (inactive)
CC(C)[C@@H](CN1CCC2(CC1)C(=O)NCN2c1ccccc1)NC(=O)c1cnc2ccccc2c1	59.3% (inactive)
O=C(c1ccc(F)c(F)c1)N(CCN1CCC2(CC1)C(=O)NCN2c1cccc(F)c1)C(=O)c1ccc(F)c(F)c1	106% (inactive)
CC(C)[C@@H](CN1CCC2(CC1)C(=O)NCN2c1ccccc1)NC(=O)c1ccc(F)cc1	74.9% (inactive)
O=C(NCCN1CCC2(CC1)C(=O)NCN2c1cccc(Br)c1)c1ccc2ccccc2c1	47.8% (active)
O=C(c1cccc(F)c1)N(CCN1CCC2(CC1)C(=O)NCN2c1cccc(F)c1)C(=O)c1cccc(F)c1	71.6% (inactive)
O=C(NCCN1CCC2(CC1)C(=O)NCN2c1ccccc1)C(c1ccccc1)c1ccccc1	74.8% (inactive)
CC(C)[C@@H](CN1CCC2(CC1)C(=O)NCN2c1ccccc1)NC(=O)c1cc2cc(F)ccc2[nH]1	57.1% (inactive)
O=C(NCCN1CCC2(CC1)C(=O)NCN2c1cccc(F)c1)c1ccc(F)nc1	85.7% (inactive)
O=C(CCN1CCC2(CC1)C(=O)NCN2c1ccccc1)Nc1ccc(F)cc1	119% (inactive)
COc1cccc(C(=O)NCCN2CCC3(CC2)C(=O)NCN3c2ccccc2)n1	60.7% (inactive)
COc1cc(OC)cc(C(=O)NCCN2CCC3(CC2)C(=O)NCN3c2cccc(F)c2)c1	84.7% (inactive)
C[C@@H](CN1CCC2(CC1)C(=O)NCN2c1ccc(F)c(F)c1)NC(=O)c1cnc2ccccc2c1	7.28% (active)
